Source: PubChem BioAssay AID720580 (National Center for Advancing Translational Sciences (NCATS), 2013)
Where “and” joins values, the source holds several entries; their conditions need not be identical. Equal values may be shown once. The whole screen tested about 330,000 compounds, of which about 1,500 (0.45%) were called active. Roughly 6% stayed inconclusive and do not appear here. The call rests on the fitted dose curve; tested in A549 cells. This excerpt belongs to a sample that is enriched for actives. Where a structure was tested more than once in an assay, its records may differ in their call.

assay: qHTS for Stage-Specific Inhibitors of Vaccinia Orthopoxvirus: Venus Reporter Primary qHTS; conditions: Vaccinia virus Venus reporter expression, fluorescence; series mostly up to 36.5 µM; activity change, negative = inhibition: at the top concentration; further: nearly all actives have a fitted effect of over 30% in size
On the % scale 0 is the no-effect control and ±100 the full control effect; potency means the concentration at half of the fitted maximal effect.

Row | Compound | activity change, negative = inhibition | Potency
1 | Cc1ccc(S(=O)(=O)N2CCN(c3ncnc4ccccc34)CC2)cc1 | -26.6% (inactive) | –
2 | COc1cccc(NC(=O)C2(C)CCN2Cc2ccccc2Cl)c1 (stereo not given) | -19.1% (inactive) | –
3 | COC(=O)NC1(C(F)(F)F)NC(=O)N(C2CCCCC2)C1=O (stereo not given) | -9.65% (inactive) | –
4 | COc1ccc(-c2coc3c(C(=O)NC(C)C)cccc23)c(C)c1 | -4.73% (inactive) | –
5 | CCOc1ccc(/C=N\NC(=O)c2c(C)nc3cc(C)ccn23)cc1 | -16.5% (inactive) | –
6 | O=C(Nc1ccc2c(c1)OCCO2)C(C1CC1)N1CCC(Cc2ccccc2)CC1 (stereo not given) | 1.13% (inactive) | –
7 | CCOCCC(=O)Nc1ccc2c(c1)c(=O)n(C)n2-c1ccc2ccccc2c1 | -25.4% (inactive) | –
8 | COC(=O)C1(C(=O)OC)C/C=C\CN(S(=O)(=O)c2ccccc2[N+](=O)[O-])CCC1 | 5.58% (inactive) | –
9 | CS(=O)c1ccc(/C=C2\C=Cc3ccccc32)cc1 (stereo not given) | 3.52% (inactive) | –
10 | Cc1nc2c(OCc3ccc(Cl)cc3)cccn2c1N(C)Cc1cccs1 | -19.4% (inactive) | –
11 | CCOC(=O)N1C(=O)C[C@](Sc2ccc(C)cc2)(C(=O)OC)[C@H]1c1ccccc1 | 8.58% (inactive) | –
12 | CCCCn1c(N)c(N(CCOC)C(=O)c2cccc(OCc3ccccc3)c2)c(=O)[nH]c1=O | -6.07% (inactive) | –
13 | C#CCOCCOCCOCCNc1nc(N2CCN(C(=O)[C@H](CCC(=O)O)n3cc(CN)nn3)CC2)nc(N2CCN(C(=O)[C@H](CCC(=O)O)n3cc(CN)nn3)CC2)n1 | -8.97% (inactive) | –
14 | O=C(NCc1cccnc1)c1cc(C2CCCN(C(=O)C3CCCCC3)C2)on1 (stereo not given) | 1.16% (inactive) | –
15 | COc1cc2c(cc1OC)CN(CC(=O)Nc1ccc(F)cc1)CC2 | -9.04% (inactive) | –
16 | Cc1ccc(-c2nc(=N)sn2Cc2ccccc2)cc1 | -10.9% (inactive) | –
17 | COc1ccc(Cc2nnc(SCC(=O)c3cccc([N+](=O)[O-])c3)n2C)cc1 | -7.6% (inactive) | –
18 | CCCC[C@@H]1CN=C(N)N1CCc1cccc(F)c1 | -11.5% (inactive) | –
19 | Cc1ccc(-c2nc3c(Cl)cc(C(F)(F)F)cn3c2Cc2cccc(Cl)c2)cc1 | 6.36% (inactive) | –
20 | O=C(Nc1ccc(C(=O)N2CCOCC2)cc1)Nc1cccc(C(F)(F)F)c1 | -15.9% (inactive) | –
21 | CC(C)(C)C1CCC(NC(=O)c2cnn3c2NC(=C2CC2)C=C3C(F)F)CC1 (stereo not given) | -29.1% (inactive) | –
22 | CC(=O)Nc1ccc(-c2csc(NC=C3C(=O)OC(C)(C)OC3=O)n2)cc1 | – | 4.47 µM (active)
23 | CN(C)Cc1cn(-c2ccccc2)nc1-c1ccccc1 | -25.3% (inactive) | –
24 | Cc1cccc(-n2c(C)cc(/C=N/NC(N)=S)c2C)c1 | -19.7% (inactive) | –

Row | Compound | activity change, negative = inhibition | Potency
25 | O=c1c(-c2cccc(Cl)c2)c[nH]n1-c1ccccc1 | -15.6% (inactive) | –
26 | Cc1c(Cl)c([N+](=O)[O-])nn1Cc1ccc(C(=O)N/N=C\c2cc(Cl)ccc2O)o1 | – | 5.62 µM (active)
27 | Nc1ncn(C2OC(CO)C(O)C2O)c(=O)n1 (stereo not given) | – | 10 µM (active)
28 | O=C(c1cnn2c1NC(=C1CC1)C=C2C(F)F)N1CCc2ccccc2C1 | -21.9% (inactive) | –
29 | COc1ccc(CS(=O)/C(Cl)=C(/Cl)C(=O)Nc2ccc(OC)nc2)cc1 (stereo not given) | – | 5.62 µM (active)
30 | CCOc1cc(N2CCOCC2)c(OCC)cc1NC(=O)COc1cccc(Cl)c1 | -18.9% (inactive) | –
31 | COc1ccc(-c2nc(=N)sn2-c2ccccc2)cc1 | -26.5% (inactive) | –
32 | CN(C)c1ccc(/C=C/c2sc3ccccc3[n+]2C)cc1 | 66.9% (inactive) | –
33 | N#Cc1c(Cl)c(Cl)c(Cl)c(C#N)c1Cl | – | inactive and 14.1 µM (active)
34 | CC(C)Oc1c(Br)cc(Br)cc1/C=N/NC(N)=S | – | 5.01 µM (active)
35 | NC(=S)N/N=C/c1coc2cc(Cl)ccc2c1=O | -2.91% (inactive) | –
36 | CCOc1cc(C=NNC(=O)CCCC(=O)NN=Cc2ccc(O)c(OCC)c2)ccc1O | 4.08% (inactive) | –
37 | COC(=O)c1ccc2nc(-c3ccc(C)cc3)c(Cc3ccc(OC)cc3C)n2c1 | -2.33% (inactive) | –
38 | COc1ccc(OC)c(NC(=O)C2(C)CCN2C(=O)Cc2ccccc2)c1 (stereo not given) | -2.79% (inactive) | –
39 | Cc1cc(C)n2c(NCc3ccccc3)c(CC(C)C)nc2n1 | 18.6% (inactive) | –
40 | COc1ccc(NS(=O)(=O)c2ccc3oc(SCC(N)=O)nc3c2)cc1 | – | 4.47 µM (active)
41 | COc1ccc(NC(=O)CN2C(=O)NC(C)(c3ccccc3)C2=O)cn1 (stereo not given) | -4.42% (inactive) | –
42 | COc1cccc(/C=C2\SC(=S)N(CCCC(=O)N3CCOCC3)C2=O)c1 | – | 12.6 µM (active)
43 | CC(C)(C)c1ccc(C(=O)C[n+]2cccc3cc(Cl)ccc32)cc1 | 313% (inactive) | –
44 | CCc1oc(-c2ccc(OC)cc2)c(C(=O)OCCCCCO)c1C(C)OCCO (stereo not given) | 3.76% (inactive) | –
45 | C[C@]12CC[C@H](O)C[C@H]1CC[C@@H]1C2CC[C@]2(C)[C@@H](C3=CC(=O)OC3)[C@@H](O)C[C@]12O (stereo not given in full) | – | 3.16 µM (active)
46 | O=C(Nc1ccccc1)c1ccccc1OCc1ccccc1 | -6.03% (inactive) | –
47 | C=C(C)C(=O)O[C@H]1C/C(C)=C\C(=O)/C=C(\C)[C@H](O)[C@@H]2OC(=O)C(=C)[C@@H]21 | – | 10 µM (active)
48 | CC1(C(=O)Nc2ccc3c(c2)OCCO3)CCN1C(=O)Cc1cc(F)ccc1F (stereo not given) | -1.79% (inactive) | –

Row | Compound | activity change, negative = inhibition | Potency
49 | Cc1cc2nc(-c3ccc(Cl)cc3)c(Cc3cccc(F)c3)n2c(C)c1Br | 6.13% (inactive) | –
50 | c1ccc(Cc2c(-c3ccco3)nc3c4ccccc4ccn23)cc1 | -0.586% (inactive) | –
51 | O=S1(=O)CC(N2CCN(c3ccccn3)CC2)CN1Cc1ccc(F)cc1 (stereo not given) | -8.95% (inactive) | –
52 | CCOC(=O)C1C(C)C(C(C)(C)C)N(S(=O)(=O)c2ccc(C)cc2)C1c1ccccc1 (stereo not given) | -24.5% (inactive) | –
53 | CSc1ncc(Sc2ccccc2)c(C(=O)O)n1 | 2.49% (inactive) | –
54 | Cc1ccc(C(=O)O)cc1NC(=O)c1ccc(Cn2nc(C)c(Cl)c2C)o1 | -7.79% (inactive) | –
55 | CCCCC[C@H](C)N1C[C@@H](COCc2ccccc2)Oc2cc(N3CC[C@@H](N(C)C)C3)ccc2S1(=O)=O | -10.3% (inactive) | –
56 | COc1ccc(CCNC(=O)CCc2ccccc2O)cc1OC | 3.53% (inactive) | –
57 | COc1cc(NC(=O)c2[nH]cnc2C(N)=O)cc(C(=O)Nc2cccc(C(F)(F)F)c2)c1 | – | 10 µM (active)
58 | Cc1c(Cl)c([N+](=O)[O-])nn1CCCC(=O)Nc1cc(Cl)ccc1Cl | -17.6% (inactive) | –
59 | CCc1nc2c(OCc3cccc(OC)c3)cccn2c1N(C)C(=O)C(C)C | -15.6% (inactive) | –
60 | CC(C)CNc1ncnc2c1cnn2Cc1ccc(Cl)cc1 | -9.44% (inactive) | –
61 | CCCCC(CCCC)c1ccc(C=Nc2ccc(/C=C/c3ccnc4ccccc34)cc2)cc1 | -2.48% (inactive) | –
62 | C=CCC[C@H](CCCCC)OC(=O)/C=C/[C@H](O)[C@@H](O)C[C@@H](O)CC=C | -17.3% (inactive) | –
63 | COC(=O)[C@@]12C[C@@H](CC(=O)N3CCCCC3)C(=O)N(Cc3ccc4c(c3)OCO4)C1=CCC(C)(C)C2 | -19.4% (inactive) | –
64 | COC(=O)C1(C(=O)OC)C[C@H](c2ccccc2)N(Cc2ccccc2OC)[C@@H]1c1ccccc1 | -4.94% (inactive) | –
65 | COc1ccc(-c2nn(-c3ccccc3)cc2/C=N/Nc2ccccn2)cc1OC | – | 14.1 µM (active)
66 | Cc1ccc(-c2nn(-c3ccccc3)cc2/C=N/NC(=O)c2ccc3c(c2)OCO3)cc1 | -19.4% (inactive) | –
67 | CCOC(=O)C1CCCN(C(=O)/C=C/c2ccc(OC)cc2)C1 (stereo not given) | -0.189% (inactive) | –
68 | CCOc1cc(N2CCOCC2)c(OCC)cc1NC(=O)COc1cccc2cccnc12 | – | 12.6 µM (active)
69 | O=C(Nc1ccccc1Cl)/C(Cl)=C(\Cl)S(=O)c1ccccc1 (stereo not given) | – | 10 µM (active)
70 | CCCc1nc2sc3c(c2c(=O)n1NC(=O)CCCl)CCCC3 | – | 7.94 µM (active)
71 | CC1=C(C(=O)Nc2ccccc2)S(=O)(=O)CCO1 | – | 0.794 µM (active)
72 | Cc1oc2c(c1C(=O)N1CCOCC1)C(=O)c1ccccc1C2=O | – | 3.16 µM (active)

Row | Compound | activity change, negative = inhibition | Potency
73 | COc1ccc(Cc2nnc(N/N=C/c3ccccc3O)[nH]c2=O)cc1OC | – | 1.26 µM (active)
74 | COc1ccc(C(C(=O)Nc2c(C)cccc2C)N2CCN(c3ccc(C)cc3)CC2)cc1 (stereo not given) | -3.04% (inactive) | –
75 | Cc1ccc(NC(=O)Nc2cccc(C(F)(F)F)c2)nc1 | -3.51% (inactive) | –
76 | CCC(C)N1C(=O)S/C(=C/c2ccc(Sc3nc4ccccc4[nH]3)o2)C1=O (stereo not given) | – | 11.2 µM (active)
77 | O=c1c2ccccc2[nH]c(=S)n1-c1cccc(Cl)c1 | -16.2% (inactive) | –
78 | COc1ccc(C(=O)C(OP(=O)(OC)OC)c2ccccc2OC)cc1 (stereo not given) | -6.83% (inactive) | –
79 | COC(=O)c1ccc2nc(-c3ccc(F)cc3)c(Cc3ccc(C)cc3)n2c1 | -7.97% (inactive) | –
80 | CC(=O)c1ccc(Nc2nc(C(N)c3ccccc3)cs2)cc1 (stereo not given) | -10.3% (inactive) | –
81 | CCCCCn1nnnc1-c1nc2cc3ccccc3cc2[nH]c1=O | 64.3% (inactive) | –
82 | CC(C)C1C(=O)N(Cc2cn(CCC3OCCO3)nn2)CCS(=O)(=O)N1Cc1ccc(-c2ccccc2C(F)(F)F)cc1 (stereo not given) | -11.9% (inactive) | –
83 | CCOC(=O)[C@]12CCCC=C1N(Cc1ccc3c(c1)OCO3)C(=O)[C@H](CC(=O)N1CCN(C(=O)c3ccco3)CC1)C2 | -3.23% (inactive) | –
84 | Cc1cc(Br)cn2c(Cc3ccsc3)c(-c3ccc(C#N)cc3)nc12 | -6.63% (inactive) | –
85 | Cc1ccccc1-c1ccc(Nc2ccc(C(=O)N3CCOCC3)cc2)nn1 | -11.8% (inactive) | –
86 | Cc1ccc(C(=O)Nc2nc3ccc(Cl)cc3s2)o1 | -7.19% [at 7.34 µM] (inactive) | –
87 | Cc1ccc(C)c(S(=O)(=O)n2nc(C)c(S(=O)(=O)N3CCC(C)CC3)c2C)c1 | 3.55% (inactive) | –
88 | CN1CCN(c2nc3c(c(=O)[nH]c(=O)n3C)n2Cc2cccc3ccccc23)CC1 | -21.5% (inactive) | –
89 | CCCCCc1c(-c2ccc(OC)c(OC)c2)ncn1CCc1ccccc1OC | -25.2% (inactive) | –
90 | CN(C)CCNC(=O)c1ccc(Cl)c2cc3ccccc3nc12 | – | 4.47 µM (active)
91 | Cc1ccc(Cc2c(-c3ccco3)nc3ccc(Cl)cn23)cc1 | 4.2% (inactive) | –
92 | CCCCCn1nnnc1C1c2ccccc2C(=O)N1Cc1ccco1 (stereo not given) | 0.846% (inactive) | –
93 | O=c1[nH]nc(SCCS(=O)(=O)c2ccc(F)cc2)n1-c1ccccc1C(F)(F)F | – | 3.16 µM (active)
94 | Cc1ccccc1Cn1c(C)c(C(=O)NCc2cccc(C(F)(F)F)c2)sc1=O | -8.3% (inactive) | –
95 | COc1ccc(C(C)C)cc1-c1ccc2nncn2c1 | -10.8% (inactive) | –
